IL-1B inflam inh: inflammasome signaling inhibition, IL-1 beta readout. activity change, % at 57.5 µM. AID 743279. THP-1 LPS/ATP IL-1B secretion, AlphaLISA, 16 h; hits give low values. 360,000 compounds, 4.7% hits; in the data active = activity change below about -50%; inconclusive = mostly about -30% to -49%
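Secreted IL-1B measured by AlphaLISA bead assay after 16 h compound exposure of THP-1 cells; compounds (final up to 57.5 uM) added 1 h before LPS (250 ng/mL) and ATP (1.25 mM) stimulation; lower signal means less secretion.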
TDP1 cell CPT: DT40-hTDP1 cell growth loss with CPT | Potency, µM (titrated, usually from 46.2 µM), inactives show at the top dose activity change, negative = growth inhibition, usual class: inhibitors | AID 686979 | chicken DT40 Tdp1-/-;hTDP1 cells + 20 nM CPT, ATP luminescence, 48 h | 420,000 compounds, 12% hits; note: potency is the fitted concentration of half-maximal effect; nearly all actives have a fitted effect of over 55% in size
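Chicken DT40 Tdp1-/- cells complemented with human TDP1, 400 cells/well, exposed to compounds plus 20 nM camptothecin for at least 48 h at 37 C; viability read as ATP content by CellTiter-Glo luminescence.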
HT1080 IDH1KD tx: toxicity to HT-1080 IDH1 knockdown cells (counter line). HT-1080 IDH1 knockdown viability, ATP luminescence, 48 h. AID 686971. 360,000 compounds, 2% hits. Potency, µM (highest dose often 46.1 µM), for inactives: at the highest dose activity, negative = toxicity, hits mostly cytotoxic;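 note: potency is the fitted concentration of half-maximal effect; 0% = DMSO wells and -100% = cell-free medium wells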
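HT-1080-IDH1KD cells (IDH1 knocked down), 750/well in RPMI with 5% FBS, treated with compound 48 h at 37 degrees C. Viability by CellTiter-Glo luminescence, normalised to DMSO and no-cell wells; concentration-response curves classed.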
TDP1 cell noCPT: qHTS for Inhibitors of human tyrosyl-DNA phosphodiesterase 1 (TDP1): qHTS in cells in absence of CPT; DT40 Tdp1-/- hTDP1 cells, no CPT, ATP luminescence, 48 h; Potency, µM (top dose mostly 46.2 µM), for the others: top-dose activity change, negative = growth inhibition, most hits filed as inhibitors; 420,000 compounds, 15% hits; AID 686978, 2013; note: potency is the fitted concentration of half-maximal effect; nearly all actives have a fitted effect of over 55% in size
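Chicken DT40 Tdp1-/- cells stably complemented with human TDP1 were seeded at 400 cells/well with DMSO in place of 20 nM camptothecin. After compound pinning, cells grew at least 48 hr at 37 °C; viability read by CellTiter-Glo luminescence.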
HT1080-NT tox: kills 2HG-producing HT-1080-NT fibrosarcoma cells; HT-1080-NT fibrosarcoma viability, CellTiter-Glo ATP luminescence, 48 h; Potency, µM (series often up to 46.1 µM), inactives show at the highest dose activity, negative = less viability, actives largely listed as cytotoxic; 360,000 compounds, 1.6% hits; AID 686970;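 note: NT is the 2HG producing partner of a matched IDH1 knockdown line; potency is the fitted concentration of half-maximal effect; 0% = DMSO-treated cells and -100% = media-only wells without cells; nearly all actives have a fitted effect of over 55% in size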
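Viability of the 2HG-overproducing fibrosarcoma line after 48 hours of compound exposure at 37 degrees C was determined by luminescence with CellTiter-Glo, and concentration-effect curves were then fitted and categorized.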
* marks the source's active call; other numbers are inactive results; ? = inconclusive; · = not tested or not shown; [ ] = dose if it differs, or a comment. Hits are enriched below; roughly 19% of the tested compounds scored in any of these assays. Unless noted, calls come from the whole dose curve; as a rule, active = well fitted curve in the direction sought with a large enough effect; inconclusive = small, poorly fitted or top-dose-only effect, or another doubt; inactive = no such curve, though single readings can be large; an effect the other way counts as inactive or inconclusive. Unless noted, % is set by controls: 0 for no effect and ±100 for the full control effect.

SMILES	IL-1B inflam inh	TDP1 cell CPT	HT1080 IDH1KD tx	TDP1 cell noCPT	HT1080-NT tox
O=C(CNc1cccc(Br)c1)Nc1ccc(S(=O)(=O)N2CCCCC2)cc1	-25	21µM*	?	?	?
O=C(COC(=O)c1cccc(OC(F)F)c1)NCC1CCCO1 (centres undefined)	32	16%	9%	25%	8%
Cc1cc(C)c2c(c1)-c1c(ssc1=S)C(C)(C)N2C(=O)CSc1nncn1C	-11	26µM*	18µM*	23µM*	?
COP(=O)(OC)c1nc(-c2ccc(C)cc2)oc1N1CCCCC1	?	?	-3%	15µM*	0%
O=C(Cc1ccccc1[N+](=O)[O-])NNC(=O)c1ccncc1	-1	-7%	-5%	15%	-7%[9.24 µM]
COc1ccc(/C=C(/C#N)c2nc(-c3ccc(-c4ccccc4)cc3)cs2)cc1OC	·	?	·	12µM*	·
O=C1NC(=S)SC1=Cc1ccc(Cl)cc1	-26	?	?	21µM*	-24%
Cc1ccc(/C=C/c2nc3ccccc3n2S(=O)(=O)c2ccc(Br)cc2)cc1	·	?	·	21µM*	·
FC(F)(F)C1=Nc2cccc3cccc(c23)N1	-16	4.1µM*	-1%	4.6µM*	-2%
COc1ccc(CCNC(=O)c2ccc(-c3ccc([N+](=O)[O-])cc3)o2)cc1OC	?	18µM*	-24%	?	-20%
Cc1cnc(CNc2ncncc2-c2ccccc2C(F)(F)F)cn1	·	?	·	-28%	·
CC1CC(C)(C)C2=NCCN21 (centres undefined)	62	19%	10%	-2%	4%
O=C(c1ccc2c(=O)n(Cc3ccccc3Cl)c(=S)[nH]c2c1)N1CCOCC1	26	-23%	19%	-30%	18%
COc1cccc(CNC(=O)c2c(OC)cc(=O)n3c2CCN(C(=O)c2cc(C)ccc2C)CC3)c1	·	14%	·	-3%	·
Cc1ccc(C)c(CSc2cn(CC(=O)N3CCCCCC3)c3ccccc23)c1	·	-1%	·	-8%	·
Cc1ccc(Cl)cc1N1CCN(CCNC(=O)Nc2ccccc2Cl)CC1	·	16µM*	·	12µM*	·
Cc1ccc(C)c(NC(=O)CSc2nc3c([nH]c4ccccc43)c(=O)n2-c2ccc(F)cc2)c1	·	15µM*	·	13µM*	·
NCCNC(=O)Cn1c(=O)c2c3c(sc2n(Cc2ccccc2)c1=O)CCCC3	-78*	21µM*	?	23µM*	?
COc1ccc(-c2cc(=O)oc3cc(OCC(=O)NCC(O)c4ccccc4)ccc23)cc1 (centres undefined)	26	-2%	7%	1%	4%
Cc1ccc(S(=O)(=O)NCCC(=O)NCCc2ccc(S(N)(=O)=O)cc2)cc1C	-2	3.3µM*	0%	-23%	-5%
NCCN	·	5%	·	-6%	·
CC(C)C[C@H](NC(=O)c1[nH]cnc1C(=O)N[C@@H](C)c1ccccc1)C(=O)OCc1ccccc1	24	29µM*	?	26µM*	?
Cc1ccc(-c2nnn(C/C(N)=N/O)n2)cc1	15	10%	2%	-7%	14%
CN(C)C(=S)Nc1ccc(S(=O)(=O)N2CCCCC2)cc1	1	6%	0%	-4%	-7%
O=C(NCCCc1ccccc1)c1ccc(CS(=O)Cc2ccccc2Cl)o1 (centres undefined)	?	-30%	-4%	?	-8%
O=C(NCc1ccncc1)[C@@H]1CCCN1C(=O)[C@@H]1CCCN1C(=O)c1c(F)cccc1F	5	7%	-1%	-17%	15%
Cc1ccc2nc(-c3ccncc3)c(Nc3ccccc3)n2c1	-9	?	-2%	?	2%
